# This excerpt belongs to a sample that is enriched for hits.
# ID4 SMM = binds human ID4 protein on microarray. AID 624137. calls only. actives 1.2% (n = 31,000). P47928. small molecule microarray, Flag-ID4 binding, fluorescence F/B; call rule not given here;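 further: a binder raises fluorescence above local background on the spot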
# Target sequence (P47928 whole entry, looked up): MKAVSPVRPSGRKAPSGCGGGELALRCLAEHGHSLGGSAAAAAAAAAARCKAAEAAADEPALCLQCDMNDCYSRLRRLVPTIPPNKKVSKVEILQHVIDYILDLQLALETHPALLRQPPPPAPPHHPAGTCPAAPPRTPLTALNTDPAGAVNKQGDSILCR
# Calls only; - = inactive; + = active, no number.
SMILES,ID4 SMM
CCOc1ccc(NC(=O)C2CC=CCC2C(=O)O)cc1 (stereo not given),-
O=C(C[C@H]1CC[C@H](NS(=O)(=O)c2ccccc2)[C@@H](CO)O1)NCCN1CCCCC1,-
CN(C)CCCCCCNC(=O)[C@H]1C[C@H]2C(=O)N3CCC[C@H]3C(=O)N2[C@H]1c1cccc(OCCO)c1,+
COc1ccc(NC(=O)CN2CCN(S(=O)(=O)c3ccccc3)CC2)cc1,-
C[C@@H]1CN([C@@H](C)CO)C(=O)c2cccc(NC(=O)c3nc4ccccc4s3)c2O[C@H]1CN(C)C(=O)Nc1cccc2ccccc12,-
c1ccc2[nH]c(SCCCN3CCCCC3)nc2c1,+
COC(=O)CN(c1ccc(C)c(C)c1)S(=O)(=O)c1ccccc1,-
O=C(CN1CCN(S(=O)(=O)c2ccc3ccccc3c2)CC1)Nc1ccc(Br)cc1,-
O=C(COc1ccc(C(=O)Nc2ccccc2Cl)cc1)Nc1cccc(C(F)(F)F)c1,-
Cc1ccc(NC(=O)c2oc3ccccc3c2NC(=O)Cc2coc3ccc(C)cc23)cc1,-
O=C(NCC(c1ccccc1)c1c[nH]c2ccccc12)Nc1ccc(Cl)cc1 (stereo not given),-
O=[N+]([O-])c1ccccc1CN1CCN(CCO)CC1,+
COc1cc(SC)ccc1C(=O)NCCc1c[nH]c2ccccc12,-
Cc1nn2c(CN(C(=O)CN3CCOCC3)c3ccccc3)nnc2c2ccccc12,+
O=C(NCCCN1CCCC1=O)c1cc(-c2ccccc2)nc2ccccc12,-
COc1ccc(-c2cnc3c(c2)C(=O)N([C@@H](C)CO)C[C@@H](C)[C@@H](CN(C)Cc2ccccn2)O3)cc1,-
CSc1ccccc1NC(=O)CN(c1cccc(Cl)c1Cl)S(C)(=O)=O,-
Cn1nnnc1SCC(=O)Nc1cccc(C(=O)O)c1,-
O=C(NCc1ccc(F)cc1)[C@@H]1C[C@@H]2C(=O)N3CCC[C@H]3C(=O)N2[C@@H]1c1ccc(O)cc1,-
COC(=O)C(C)Sc1nc(N2CCOCC2)nc(N2CCOCC2)n1 (stereo not given),-
CCOC(=O)c1cc(NC(=O)CSc2nnc(C)s2)ccc1Cl,-
COc1ccc(NC(=O)CSc2nnc(-c3ccco3)n2-c2ccccc2)cc1,-
O=C1CC2(CCCC2)CC(=O)N1CCCCN1CCN(c2ncccn2)CC1,-
COc1cc(/C=C/C=O)cc(OC)c1O,-
O=C(Nc1cccc(O)c1)c1cc(S(=O)(=O)N2CCOCC2)ccc1Cl,-
SMILES,ID4 SMM
O=S1(=O)c2cccc3cccc(c23)N1CCCN1CCN(c2ccc(F)cc2)CC1,-
CNC[C@@H]1Oc2cc(Br)ccc2S(=O)(=O)N([C@H](C)CO)C[C@H]1C,-
COC1=C/C(=C/c2c(N)n3c(SC(C)C)nsc3nc2=O)C=CC1=O,-
O=C(CSc1nc2ccccc2[nH]1)Nc1ccc(I)cc1,-
COC(=O)COc1cccc(NC(=O)c2ccc(C)cc2)c1,-
CCn1c(SCC(=O)c2cccc([N+](=O)[O-])c2)nnc1-c1ccccc1F,-
CNC[C@@H]1Oc2cc(C#Cc3ccccc3)ccc2S(=O)(=O)N([C@H](C)CO)C[C@H]1C,-
COc1cc2c(cc1NC(=O)CSc1nnnn1C)oc1ccccc12,-
CC(C(=O)Nc1cc(Cl)ccc1Oc1ccccc1)N(c1ccccc1)S(C)(=O)=O (stereo not given),-
O=C(NCc1cccnc1)c1cc(-c2ccccc2)on1,-
CNC[C@H]1Oc2cc(Br)ccc2S(=O)(=O)N([C@@H](C)CO)C[C@H]1C,-
CCOc1ccc(N2C(=O)CC(Sc3nc(O)c(CC)c(=O)[nH]3)C2=O)cc1 (stereo not given),+
Cc1nn2c(CN(c3ccccc3)S(=O)(=O)c3ccccc3)nnc2c2ccccc12,-
O=C(NC1CCN(Cc2ccccc2)CC1)c1ccc(NS(=O)(=O)c2cccs2)cc1,+
NS(=O)(=O)c1ccc(NC(=O)CSc2nnc(-c3ccccc3F)n2-c2ccccc2)cc1,-
CC(C)(C)C1CCc2c(sc(NC(=O)CSc3n[nH]c(-c4ccncc4)n3)c2C#N)C1 (stereo not given),-
COc1ccc(NC(=O)c2ccc(OC(C)C(=O)O)cc2)cc1Cl (stereo not given),+
Cc1ccc(-c2nc(SC(CC(=O)O)c3ccccc3)n[nH]2)cc1 (stereo not given),-
O=C(O)c1cc(NC(=O)C2CCCO2)cc(NC(=O)C2CCCO2)c1 (stereo not given),+
COC(=O)C[C@H]1C(C)(C)[C@H](OC(C)=O)[C@]2(O)CC3=C4CC(=O)O[C@@H](c5ccoc5)[C@]4(C)CCC3[C@@]1(C)C2=O (stereo not given in full),-
CC(=O)NCCCC[C@@H]1NC(=O)[C@H]2C[C@@H](C(=O)NCCCCCCNC(=O)CS)[C@@H](c3ccc(O)cc3)N2C1=O,-
O=C(C[C@@H]1CC[C@@H](NS(=O)(=O)c2ccccc2)[C@@H](CO)O1)NCCN1CCCCC1,+
COC(=O)c1ccccc1Oc1nc(NC(C)C)nc(NC(C)C)n1,-
COc1ccc(NC(=O)CNC(=O)c2ccc(OC)c(OC)c2)cc1Cl,-
O=C1c2ccccc2S(=O)(=O)N1CCCCN1CCN(c2ncccn2)CC1,+
SMILES,ID4 SMM
CNC[C@@H]1Oc2cc(C#Cc3cccnc3)ccc2S(=O)(=O)N([C@@H](C)CO)C[C@H]1C,+
CCC(=O)N1CCN(c2ccc(Cl)cc2NC(=O)COc2ccc(Br)cc2)CC1,-
O=C(COc1cc(Cl)c(Cl)cc1Cl)NCc1ccco1,-
Cc1cc(C)n2nc(SCC(=O)c3ccc4c5c(cccc35)CC4)nc2n1,-
CNC[C@H]1Oc2cc(C#Cc3ccccc3)ccc2S(=O)(=O)N([C@H](C)CO)C[C@@H]1C,-
CC(C)C[C@@H]1NC(=O)[C@H]2C[C@@H](C(=O)NCCCCCNC(=O)CS)[C@@H](c3cccc(OCCO)c3)N2C1=O,-
C=CC(C)(CC/C=C(\C)C(=O)O)O[C@@H]1O[C@H](C)[C@@H](O)[C@H](O)[C@H]1O (stereo not given in full),-
Cc1cc(C)nc(SCC(=O)Nc2cccc(C(=O)O)c2)n1,+
Nc1nc(SCc2nnc(Nc3ccccc3)s2)nc2sc3c(c12)CCC3,-
O=C1NCC(=O)N2[C@@H]1C[C@@H](C(=O)NCc1ccc(F)cc1)[C@H]2c1cccc(OCCO)c1,+
C=CCN1CCN(c2nc3ccccc3nc2C#N)CC1,+
NC(=O)c1c(NC(=O)C2CC(=O)OC23CCCCC3)sc2c1CCCCC2 (stereo not given),-
NC(=O)c1c(NC(=O)C2CC(=O)N(c3ccccc3)C2)sc2c1CCCC2 (stereo not given),+
Cc1cc(C)nc(/N=C2\NC(=O)CC(C(=O)O)N2c2cccc(C(F)(F)F)c2)n1 (stereo not given),-
CCc1c(C)sc(NC(=O)c2cc(-c3ccccn3)nc3c(C)cccc23)c1C(=O)N1CCCCC1,-
O=C(N[C@@H](Cc1ccccc1)Cn1cc(CN2C(=O)COC[C@H]2c2ccccc2)nn1)c1ccccc1,-
Cc1cc(C)c2c(=O)[nH]c(SCC(=O)N3CCOCC3)nc2n1,+
C[C@H](CO)N1C[C@H](C)[C@H](CN(C)Cc2ccccc2)OCCCC[C@H](C)Oc2ccc(NS(=O)(=O)c3ccccc3)cc2C1=O,-
